Data published in the supplement of paper PMC11417369.
± gives the standard deviation of the averaged measurements. Whole data set: some 25,000 sequences, median “ln(normalized median fluorescence intensity)” near 10, cut for the highest 2% near 12. What follows is part of a selection rich in the highest values, with near analogues and random picks from the rest.

System: PfAP2-G AP2 domain (GST-tagged)
Experiment: gcPBM binding intensity (ln(normalized median fluorescence intensity)); higher = stronger DNA binding
Method in brief: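 GST-tagged P. falciparum DNA-binding domains produced in E. coli were incubated for 1 h on an Agilent 4 × 180k array of primer-extended double-stranded 36-bp intergenic genomic probes with negative controls. Binding intensity is the highest Masliner-normalised natural-log median intensity across replicate spots of either probe orientation, with bound protein detected by Alexa488 anti-GST antibody at 488 nm.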

Sequence	gcPBM binding intensity (ln)
TATAATTATATTTGGAGTACAAATTTTTTTTTTTTT [XGTACX_site7494]	11.5 ± 0.9
TTTATATGTATTAAGTGTACACATATAATGTGTTTT [XGTACX_site4890]	11.6 ± 0.87
AGATATATATTTTATTGTACACATTAAAGTATAAAA [XGTACX_site7194]	11.5 ± 1.1
TTATACATATTTATATGTACGTAATATAATATTAAT [XGTACX_site6520]	11.3 ± 0.91
TAGTTCCTCAAAAATTTCCTTTGTCATTTTATTCAC [GTGCAC_negctrl_site20]	10.17 ± 0.085
TAAAATAATACAAAATGTACAAAATTTACAAAATGT [XGTACX_site3541]	10.5 ± 0.28
TTCTGTGTGTATTGGCGTACAATTATTTTGCCTACA [XGTACX_site205]	11.7 ± 0.83
AAATAAATAAGAAACGCATGCATATATAATATATAA [TGCATGCA_site326]	9.83 ± 0.057
TCTTCATTTTTATGTGCATGTAAAATTTTTTTTTTT [TGCATGCA_site963]	10.2 ± 0.19
AAAAAAAAATTGTGTACACATAATTATATCATATGT [CACACA_site4500]	11.7 ± 0.89
AATAAATATATATTCACACACAAACATATATATATA [CACACA_site4023]	10.1 ± 0.45
TTGTATATATATGGAAAAATATATATATATATATAT [GTGCAC_negctrl_site591]	10.3 ± 0.83
ATATATATATATTTATGTACATATACATAATGTATA [XGTACX_site6387]	11.2 ± 0.76
AAAAATAAAATAAAATAAAATAAAAATAAAGAAAAA [CACACA_negctrl_site808]	9.39 ± 0.16
ACAGACGTTCAAAGGTGTACGCAAAATGAATAATAT [XGTACX_site7565]	11.6 ± 1
TTTGAAAAAAATTAATGTACATTTGAAATGACATAT [XGTACX_site3902]	10.8 ± 0.52
AAAAAAGGTAAAAAAAGTACAAAAAAAAAATTAAAA [XGTACX_site6993]	11.3 ± 0.88
AGGACTAATATTTGAACACACATATAACATATACAT [CACACA_site7803]	9.95 ± 0.085
AAAAGACATTTTTTTTTATAAATACACACGTACGTG [TGCATGCA_negctrl_site281]	11.1 ± 0.72
TTTTGTTGAAAAGTAAGATATTCCAACATGTTTTTA [CACACA_negctrl_site391]	9.88 ± 0.014
TTTGCTTCCAAAAGTCGTACAAAAAATATTAAATAT [XGTACX_site4171]	11.6 ± 0.9
AAAATTAAAAAGAACACACAAATATATCTATAATAA [CACACA_site7660]	9.81 ± 0.26
ATTTTTGTAATTATTTGTACACATTTATTTATGTGT [XGTACX_site1864]	11.5 ± 0.73
ATATATATTAACAATACACACGTGTATACCTTATTG [CACACA_site5258]	10.5 ± 0.22
TTTTACAAATGTTTTACACACACATAATTGTATCAA [CACACA_site4166]	10.1 ± 0.13
GTAAATAATAAACACCGTACATGGTATAATTCAATG [XGTACX_site3655]	10.7 ± 0.33
CAACAAAAATTATTTACACACAAAAGGCAAGGAAAT [CACACA_site1971]	10.5 ± 0.28

Sequence	gcPBM binding intensity (ln)
AAAAAAAAAAAAAAAAGTACAAATAAAAAAAAAATA [XGTACX_site4814]	11.4 ± 0.85
ACATATATATATATATATATATATATATTTATTTAT [CACACA_negctrl_site734]	10.2 ± 0.39
GATAATAATAAGTGTACACATATATTTAGAAGAGTA [CACACA_site4245]	11.5 ± 0.85
TTATAATATATATGTAGTACTGTTTTTTTCTATTTT [XGTACX_site7749]	11 ± 0.63
AGAAATATATATATATATATATATATATATATATAT [TGCATGCA_negctrl_site375]	10 ± 0.88
TATATTTTTTTAAAAAGTACTTTGTATATATATATA [XGTACX_site1300]	11.1 ± 0.83
ACATATAAAATGTATACACACAAATATTACATATAT [CACACA_site1472]	10.1 ± 0.11
ATCATGAAATATATTTGTACACATAATAATATAATA [XGTACX_site8798]	11.4 ± 0.89
AATAATATATGGTGTACACAAAAGTATAAATAATTT [CACACA_site5338]	11.9 ± 1
AACGATATCTGTACTACACACATTATGTCATCCTAT [CACACA_site5374]	11.8 ± 1.1
ATATATAATTTTTGCTGTACACAAAATATTAATTTA [XGTACX_site2057]	11.5 ± 0.86
ATGTTATATATGTATTGTACGTATTTTGTATATTAT [XGTACX_site6607]	11.6 ± 1.1
CAAACCCACCAACACACACACACAAAAATGATTAAA [CACACA_site2432]	10.2 ± 0.35
TTTATATTTAAAAGGATGCACTACAAATTCTAAATA	10.3 ± 0.3
ATTTTTTTTTTTTATAGTGGATCCACATTTGCCATT [CACACA_negctrl_site1284]	10.3 ± 0.36
TATAATAATACGTATTGTACTATTAGGTTAATTCGT [XGTACX_site264]	11.1 ± 0.66
ATGTATATATTTTTATGTACATATTTTTAATTTATA [XGTACX_site2982]	11.4 ± 0.87
AAAAAAAAAAAAAAAAGTACATATATATATATAATT [XGTACX_site4437]	11.5 ± 0.86
ATTTTTTTTTTTATGTGTACATATATTTTTTTAATT [XGTACX_site7921]	11.6 ± 0.97
TTTATATATTTTAGGAGTACATTAAATTATACCTTA [XGTACX_site5600]	11.5 ± 0.89
AAAAAATGAAAAAACTGTACGCAATTTTGTTTTTAT [XGTACX_site2299]	11.7 ± 1.2
TTTTGTTGTTGTTGTTGTACATAAATAATAAAATAT [XGTACX_site8681]	11.3 ± 0.95
AATAAACATATATGTACACACATATACATATATATA [CACACA_site2848]	11.4 ± 1.2
TAGAATAATCTATAAACACACAAACACAACAAAAGA [CACACA_site7861]	10.3 ± 0.32
CACTTTTTTTAAATGTGTACGTATATGAAAATATCA [XGTACX_site4854]	11.7 ± 1
TGGCACTAAAAAAATAAACACACAGATTTATATAAT [CACACA_site8386]	9.81 ± 0.18
ATGTTCTTATTATTGGTGCAAGAATACACAAGAAAA	10.4 ± 0.45
